Assay results reported in PubChem BioAssay (Tox21).
Several values for one entry are separate records, joined by “and”; a condition that tells them apart may be missing. Equal entries are not always repeated. Records with an inconclusive call do not appear. Entries that show only a call come without a potency. Activity calls are given as the source filed them. Unless noted, the call rests on the fitted dose curve; in most records, active means well fitted curve in the direction sought with a large enough effect in the repeat runs; inconclusive means weak or mixed curves; inactive means no such curve, though single readings can be large; an effect the other way counts as inactive or inconclusive.

Key:
[1] = qHTS assay to identify small molecule antagonists of the retinoid acid receptor (RAR) signaling pathway - cell viability counter screen (AID 1159551); further: nearly all actives have a fitted effect of over 35% in size
Method in brief: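 Viability of C3RL4 cells is quantified from ATP by luminescence after 6 h treatment at 37 C with compounds and 1 uM retinol.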

[2] = qHTS assay to identify small molecule antagonists of the retinoic acid receptor (RAR) signaling pathway (AID 1159552; further: nearly all actives have a fitted effect of over 50% in size)
Method in brief: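 Using a RARE-driven luciferase construct in C3RL4 cells, retinol at 1 uM final provided the agonist stimulus while compounds were co-applied. After 6 hours at 37 C, luminescence was recorded to flag inhibitors of retinol signaling.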

[3] = qHTS assay to identify small molecule agonists of the retinoic acid receptor (RAR) signaling pathway (AID 1159553)
Method in brief: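 Compounds dissolved in DMSO were pinned onto C3RL4 cells seeded the previous day, and plates were held 6 hr at 37 C. RARE-driven luciferase output was then read by luminescence.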

[4] = qHTS assay to identify small molecule antagonists of the estrogen related receptor (ERR) signaling pathway - cell viability counter screen (AID 1224818); further: series mostly up to about 46 µM
Method in brief: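 Cytotoxicity check run alongside the ERR antagonist screen: cells exposed to test compounds 17.5 h at 37 C, viability taken as CellTiter-Fluor fluorescence intensity.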

[5] = qHTS assay to identify small molecule antagonists of the estrogen related receptor (ERR) signaling pathway (AID 1224819;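 further: luminescence from an ERR-driven luciferase reporter measured with One-Glo reagent; series mostly up to about 46 µM; nearly all actives have a fitted effect of over 50% in size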)
Method in brief: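 ERR reporter cells were plated at 2,000 cells/well and left 6 h at 37 C/5% CO2 before pin-tool transfer of compounds in DMSO. After 18 h at 37 C, One-Glo was added and luminescence was read 30 min later at room temperature.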

[6] = qHTS assay to identify small molecule agonists of the estrogen related receptor (ERR) signaling pathway (AID 1224820)
Method in brief: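 An ERR cell line provided by NTP was seeded at 2,000 cells per well and allowed to settle for 6 h before compounds in DMSO were added. After 18 h at 37 C, luciferase activity was measured by One-Glo luminescence.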

[7] = test system: estrogen-related receptor alpha (ERRalpha) with PGC-1alpha coactivator, human; test: qHTS assay to identify small molecule antagonists of the estrogen related receptor signaling pathway with the pleiotropic PPARgamma coactivator (PGC) (AID 1224821; calls by dose curve;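 further: series mostly up to about 46 µM; lower luminescence signal means antagonism of PGC/ERR signalling; nearly all actives have a fitted effect of over 50% in size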)
Method in brief: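 A PGC/ERR cell line supplied by NTP is seeded, allowed 6 h at 37 C, and treated with test compounds in DMSO for 18 h. Signal is then measured as luciferase luminescence using One-Glo.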

[8] = qHTS assay to identify small molecule antagonists of the estrogen related receptor signaling pathway with the pleiotropic PPARgamma coactivator (PGC) cell viability counter screen (AID 1224822; further: series mostly up to about 46 µM)
Method in brief: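 Viable cell signal (CellTiter-Fluor, 30 min, 37 C/5% CO2) was measured in PGC/ERR cells after a 17.5 h compound incubation.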

[9] = qHTS assay to identify small molecule agonists of the estrogen related receptor signaling pathway with the pleiotropic PPARgamma coactivator (PGC) (AID 1224823)
Method in brief: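 Compounds dissolved in DMSO are added by pin tool to PGC/ERR cells that have settled for 6 h, and incubation continues 18 h at 37 C. Reporter output is measured as One-Glo luminescence.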

[10] = qHTS assay to identify small molecule antagonists of the estrogen related receptor (ERR) signaling pathway from Tox21 library - cell viability counter screen (AID 1224834); further: nearly all actives have a fitted effect of over 30% in size
Method in brief: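 In this quantitative HTS format, ERR cells receive compounds in DMSO and are incubated for 17.5 h at 37 C. Live-cell protease activity is then detected with CellTiter-Fluor.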

[11] = target: Luciferin 4-monooxygenase (Photinus pyralis) (UniProt P08659); test: qHTS assay to identify small molecule inhibitors of firefly luciferase (AID 1224835); further: nearly all actives have a fitted effect of over 25% in size; further: potency means the concentration at half of the fitted maximal effect
Luciferin 4-monooxygenase (Photinus pyralis), sequence (P08659 whole entry, looked up): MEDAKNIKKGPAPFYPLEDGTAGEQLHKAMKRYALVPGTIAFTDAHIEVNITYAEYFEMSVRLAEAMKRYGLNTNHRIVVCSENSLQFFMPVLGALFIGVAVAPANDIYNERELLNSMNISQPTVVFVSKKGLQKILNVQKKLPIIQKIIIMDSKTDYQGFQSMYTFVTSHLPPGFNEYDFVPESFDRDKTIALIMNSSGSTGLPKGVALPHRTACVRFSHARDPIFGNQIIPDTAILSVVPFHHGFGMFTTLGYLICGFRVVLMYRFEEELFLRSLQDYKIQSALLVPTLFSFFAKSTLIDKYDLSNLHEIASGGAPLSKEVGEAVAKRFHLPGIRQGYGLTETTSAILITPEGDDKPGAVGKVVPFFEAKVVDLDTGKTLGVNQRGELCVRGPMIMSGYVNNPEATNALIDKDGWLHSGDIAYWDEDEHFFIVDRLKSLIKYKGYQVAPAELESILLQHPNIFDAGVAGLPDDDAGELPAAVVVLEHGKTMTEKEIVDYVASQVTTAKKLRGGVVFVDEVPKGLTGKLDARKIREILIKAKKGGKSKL
Method in brief: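 Inhibition of purified Photinus luciferase is measured by luminescence. Substrate levels (D-luciferin, ATP) sit at their KM values. Each compound is tested in a concentration series.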

[12] = qHTS assay to identify small molecule agonists of the constitutive androstane receptor (CAR) signaling pathway - cell viability counter screen (AID 1224836); further: series mostly up to about 92 µM; nearly all actives have a fitted effect of over 45% in size
Method in brief: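 Multiplexed viability check: HepG2-CYP2B6-hCAR cells, 15-point compound dosing, 0.75 uM PK11195 final, 23 h at 37 C, CellTiter-Fluor fluorescence.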

[13] = qHTS assay to identify small molecule antagonists of the constitutive androstane receptor (CAR) signaling pathway - cell viability counter screen (AID 1224837); further: series mostly up to about 92 µM; nearly all actives have a fitted effect of over 45% in size
Method in brief: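 In quantitative HTS format, compounds at 15 concentrations were applied to HepG2 cells double-transfected with hCAR and CYP2B6-2.2kb under 50 nM CITCO stimulation; live-cell protease activity was read after 23 hr via CellTiter-Fluor.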

[14] = target: Nuclear receptor subfamily 1 group I member 3 (Homo sapiens) (UniProt Q14994); test: qHTS assay to identify small molecule antagonists of the constitutive androstane receptor (CAR) signaling pathway (AID 1224838); further: nearly all actives have a fitted effect of over 40% in size
Nuclear receptor subfamily 1 group I member 3 (Homo sapiens), sequence (Q14994 whole entry, looked up): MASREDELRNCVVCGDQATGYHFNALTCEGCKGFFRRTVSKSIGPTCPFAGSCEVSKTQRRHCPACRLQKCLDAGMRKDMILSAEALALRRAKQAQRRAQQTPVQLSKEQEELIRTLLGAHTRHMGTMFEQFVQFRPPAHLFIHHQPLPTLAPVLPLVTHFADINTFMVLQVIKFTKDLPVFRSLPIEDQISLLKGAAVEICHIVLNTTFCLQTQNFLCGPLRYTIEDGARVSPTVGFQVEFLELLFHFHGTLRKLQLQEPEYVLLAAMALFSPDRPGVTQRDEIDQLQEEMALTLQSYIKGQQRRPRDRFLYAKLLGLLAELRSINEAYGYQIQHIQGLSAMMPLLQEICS
Method in brief: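 CITCO-stimulated (50 nM final) HepG2 cells stably transfected with hCAR and CYP2B6-2.2kb luciferase were exposed to compounds at 15 concentrations for 24 h at 37 C/5% CO2. A luciferase reagent was added and luminescence recorded after 30 min.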

[15] = target: Nuclear receptor subfamily 1 group I member 3 (Homo sapiens) (UniProt Q14994); test: qHTS assay to identify small molecule agonists of the constitutive androstane receptor (CAR) signaling pathway (AID 1224839); further: nearly all actives have a fitted effect of over 15% in size; further: potency means the concentration at half of the fitted maximal effect
Method in brief: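 Using human hepatoma HepG2 cells engineered with hCAR and a CYP2B6-2.2kb reporter, 15-concentration compound series were incubated 24 h alongside PK11195 at 0.75 uM final, with luminescence quantified afterwards.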

[16] = qHTS assay to identify small molecule antagonists of the estrogen related receptor signaling pathway with the pleiotropic PPARgamma coactivator (PGC) from Tox21 10K library - cell viability counter screen (AID 1224840; active means well fitted cell-killing curve with a large enough effect in the repeat runs, not every such curve was filed as active; further: nearly all actives have a fitted effect of over 40% in size)
Method in brief: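 Viability counter screen, PGC/ERR cells: 17.5 h compound exposure at 37 C, CellTiter-Fluor fluorescence endpoint.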

[17] = qHTS assay to identify small molecule antagonists of the estrogen related receptor signaling pathway with the pleiotropic PPARgamma coactivator (PGC) from Tox21 10K library (AID 1224841; call rule not given here; further: series mostly up to about 92 µM; actives are mostly falling curves and most rising ones were filed inactive; nearly all actives have a fitted effect of over 50% in size)
Method in brief: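 In the PGC/ERR line, DMSO solutions of test chemicals are pin-delivered to 2,000 cells/well six hours after dispensing. Following eighteen hours' incubation, One-Glo reagent is added and luminescence recorded.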

[18] = qHTS assay to identify small molecule agonists of the estrogen related receptor signaling pathway with the pleiotropic PPARgamma coactivator (PGC) from Tox21 10K library (AID 1224842); further: nearly all actives have a fitted effect of over 15% in size
Method in brief: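 Luminescence from One-Glo (30 min, room temperature) measured after PGC/ERR cells had 18 h at 37 C with pinned compound (23 nL in DMSO). Cells had been seeded at 2,000 per well and pre-incubated 6 h.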

[19] = qHTS assay to identify small molecule agonists of the RXR signaling pathway - cell viability counter screen (AID 1159529)
Method in brief: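 Viability read-out for the RXR-alpha agonist qHTS: luminescent CellTiter-Glo signal after 30 min at RT. HEK 293T bla reporter cells, 2% charcoal-stripped FBS, 16 hr compound incubation; tetraoctyl ammonium bromide as cytotoxic control.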

[20] = target: Thyrotropin receptor (Homo sapiens) (UniProt P16473); test: qHTS assay to identify small molecule agonists of the thyroid stimulating hormone receptor (TSHR) signaling pathway (AID 1224843; calls by dose curve; further: nearly all actives have a fitted effect of over 45% in size; further: potency means the concentration at half of the fitted maximal effect)
Thyrotropin receptor (Homo sapiens), sequence (P16473 whole entry, looked up): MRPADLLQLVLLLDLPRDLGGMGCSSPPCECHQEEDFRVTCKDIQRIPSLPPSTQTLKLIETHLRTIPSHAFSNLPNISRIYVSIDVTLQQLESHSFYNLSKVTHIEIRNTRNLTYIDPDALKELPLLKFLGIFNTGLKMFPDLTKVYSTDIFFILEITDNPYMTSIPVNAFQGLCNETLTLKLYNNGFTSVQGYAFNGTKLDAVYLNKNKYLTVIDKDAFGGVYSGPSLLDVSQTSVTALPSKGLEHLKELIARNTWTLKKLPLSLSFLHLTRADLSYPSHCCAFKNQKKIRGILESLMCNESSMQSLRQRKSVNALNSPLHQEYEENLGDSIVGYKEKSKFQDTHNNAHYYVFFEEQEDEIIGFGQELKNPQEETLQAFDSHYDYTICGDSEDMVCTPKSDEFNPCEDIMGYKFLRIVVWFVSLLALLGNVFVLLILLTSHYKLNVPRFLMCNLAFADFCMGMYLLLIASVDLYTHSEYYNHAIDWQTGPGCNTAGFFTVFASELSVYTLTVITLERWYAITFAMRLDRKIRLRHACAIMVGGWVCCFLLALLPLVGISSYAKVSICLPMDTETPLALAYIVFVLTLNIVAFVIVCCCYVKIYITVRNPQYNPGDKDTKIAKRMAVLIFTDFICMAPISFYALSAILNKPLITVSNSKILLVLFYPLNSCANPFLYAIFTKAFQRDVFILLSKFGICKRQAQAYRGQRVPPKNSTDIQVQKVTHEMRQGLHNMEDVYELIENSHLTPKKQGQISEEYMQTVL
Method in brief: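 Agonist activity read as cAMP rise via d2/cryptate HTRF competition, 1 h room-temperature detection, in HEK293 cells expressing TSHR. Fifteen-point titrations, each run in triplicate, with a 30 min room-temperature incubation beforehand.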

Row | Structure (SMILES) | Potency [1] | Potency [2] | Potency [3] | Potency [4] | Potency [5] | outcome [6] | Potency [7] | Potency [8] | outcome [9] | Potency [10] | Potency [11] | Potency [12] | Potency [13] | Potency [14] | Potency [15] | Potency [16] | Potency [17] | Potency [18] | Potency [19] | Potency [20]
1 | CNC1(C)C2CCC(C2)C1(C)C (stereo not given) | inactive | inactive | inactive | inactive | inactive | inactive | inactive | inactive | inactive | inactive | inactive | inactive | inactive | inactive | inactive | inactive | inactive | inactive | – | –
2 | CC(C)(C)c1cc(C(C)(C)C)c(O)c(C(C)(C)C)c1 | inactive | – | – | – | – | – | – | – | – | inactive | inactive | inactive | inactive | – | 12.2 µM (active) | inactive | – | – | inactive | inactive
3 | CC(COc1ccccc1)N(CCCl)Cc1ccccc1 (stereo not given) | inactive | – | – | – | – | – | – | – | – | inactive | inactive | – | inactive | inactive | – | inactive | – | – | inactive | 30.9 µM (active) and 43.3 µM (active) and 29.8 µM (active)
4 | O=S(=O)(O)c1ccc2nc(-c3ccccc3)[nH]c2c1 | – | inactive | inactive | – | – | – | – | – | – | inactive | 19 µM (active) and 12.3 µM (active) | inactive | inactive | inactive | inactive | inactive | inactive | inactive | inactive | inactive
5 | CCCCCCC(O)CCCCCCCCCCC(=O)O (stereo not given) | inactive | inactive | inactive | – | – | – | – | – | – | inactive | inactive | inactive | inactive | inactive | inactive | inactive | inactive | inactive | – | –
6 | O=C(O)CP(=O)(O)O | inactive | inactive | inactive | inactive | – | – | – | inactive | – | inactive | inactive | inactive | inactive | inactive | – | inactive | – | – | – | inactive
7 | O=C(Cl)c1cccc(C(=O)Cl)c1 | inactive | – | – | – | – | – | – | – | – | inactive | inactive | inactive | inactive | inactive | – | inactive | – | – | inactive | –
